The campaign covered roughly 190,000 compounds. About 110 (0.058%) were called active. Inconclusive results (about 2%) are left out.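 Rule for the calls: active = fluorescent GTP binding to Rab7 beads changed by at least 20 points from the 100% baseline, either direction, mostly lower; inconclusive = compound itself probably fluorescent, or too few beads counted; inactive = the rest.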 What follows is part of a selection rich in actives, with near analogues and random picks from the rest.
The molecules below were run on Rab7 GTPase wild type (dog), Bodipy-FL-GTP binding (assay: modulators of GTP binding to Rab7, primary screen, biochemical, wildtype, multiplex bead flow cytometry (AID 758;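 note: median green fluorescence of bound Bodipy-FL-GTP per Rab7 bead population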)). Settings: GST-Rab7 beads, fluorescent GTP binding, at 10 µM, actives lie on both sides, untreated = 100%, excess cold GTP = 0%.

Compound	GTP binding activity (percent of control)
CCN(CC)C(=O)N(CC)Cc1ccccc1	96% (inactive)
Cc1ccccc1OCCC(=O)OCC(=O)NC(C)c1ccccc1 (stereo not drawn)	95% (inactive)
COc1ccc(NC(=O)c2c(SC)nsc2SC)cc1	103% (inactive)
O=C(O)/C=C/C(=O)NNc1ccc([N+](=O)[O-])cc1	96% (inactive)
COc1c(F)c(F)c(C(=O)O)c(Nc2ccccc2C)c1F	96% (inactive)
CC(CC(=O)Nc1ccccc1)n1ccnc1 (stereo not drawn)	96% (inactive)
Cc1cc(C)c(S(=O)(=O)N2CCOCC2)cc1C	101% (inactive)
CN(C)S(=O)(=O)c1cccc(NC(=S)NCc2ccc3c(c2)OCO3)c1	104% (inactive)
c1ccc2c(c1)OCCOCCOCCO2	99% (inactive)
O=C(CC1C(=O)NCCN1Cc1ccc(-c2ccccc2)cc1)NCc1ccncc1 (stereo not drawn)	96% (inactive)
CSc1nsc(SC)c1NC(=O)OC1CCCCC1	20% (active)
COc1cccc(C(O)Cc2nc3ccccc3n2C)c1OC (stereo not drawn)	96% (inactive)
COc1ccccc1-c1nc(SC)n[nH]1	97% (inactive)
Cc1nc([N+](=O)[O-])c(NCCCO)n1Cc1ccccc1	96% (inactive)
O=C(NNC(=O)C1C2CCC(C2)C1C(=O)O)c1ccc(Cl)cc1 (stereo not drawn)	103% (inactive)
CCOC(=O)/C(C#N)=C/c1cn(CCC(=O)O)nc1-c1ccc(Br)cc1	102% (inactive)
Cc1ccc(OCCCC(=O)NC(C)c2ccccc2)c(C)c1 (stereo not drawn)	97% (inactive)
CCN(CC)CCNS(=O)(=O)c1ccc(/C=C/C(=O)O)cc1	98% (inactive)
CN(C)C(=O)N1CCNCC1	106% (inactive)
CC1(C)CC(N(Cc2ccccc2)C(=O)Cc2ccccc2)CCO1 (stereo not drawn)	101% (inactive)
CC1=CC=CN2C1=NC(=O)CC2(C)C(=O)N(CC(=O)NC1CCCC1)c1ccccc1C (stereo not drawn)	104% (inactive)
CCOC(=O)C1(CC2CCCCO2)CCN(Cc2nc(-c3cccs3)oc2C)CC1 (stereo not drawn)	99% (inactive)
CCOc1cnc(-c2c(-c3ccccc3Cl)noc2C)o1	96% (inactive)
Cc1ccc(CSc2nc3[nH]ncc3c(=O)[nH]2)cc1	93% (inactive)

Compound	GTP binding activity (percent of control)
CCN(Cc1ccccc1)S(=O)(=O)c1cc(C(=O)O)ccc1OC	107% (inactive)
Fc1cc(Br)ccc1NC(=S)Nc1cccnc1	104% (inactive)
Cc1ccccc1-n1nc(SCC(=O)O)sc1=S	99% (inactive)
O=[N+]([O-])/C(N=Nc1ccccc1)=N\Nc1ccccc1	101% (inactive)
NC(=O)c1ccc(CN2CCC(Cc3ccccc3)CC2)cc1	110% (inactive)
Cc1c(C(=O)O)nnn1-c1nonc1N	97% (inactive)
Cc1ccc(NC(=O)c2ccc(Oc3ncccn3)cc2)cc1	97% (inactive)
CCN(CC)S(=O)(=O)c1ccc(N(C)CCc2ccc(OC)c(OC)c2)nc1	96% (inactive)
COc1cc(NC(=O)COc2ccccc2Cl)ccc1NC(=O)C(C)C	98% (inactive)
Cc1nc2sc3c(c2c(=O)n1NC(=O)CCl)CCCC3	90% (inactive)
Cc1cccc(NS(=O)(=O)c2ccc(C)c(C(N)=O)c2)c1	102% (inactive)
COc1cc(OC)cc(-c2nc(=S)n3ccsc3n2)c1	99% (inactive)
CCOc1c(CNCc2ccc(C(=O)O)cc2)cccc1OC	103% (inactive)
c1ccc(Cc2cc[n+](Cc3ccccc3)cc2)cc1	106% (inactive)
CCC(C)NC(=O)c1nn(C)c(=O)c2ccccc12 (stereo not drawn)	103% (inactive)
O=C(c1snnc1-c1ccccc1)N1CCOCC1	100% (inactive)
Cc1ccc(Nc2c(F)c(F)c(F)c(F)c2C(=O)O)c(C)c1	121% [activator] (active)
COc1ccc(/C=N/S(=O)(=O)c2ccccc2)cc1OC	97% (inactive)
COC(=O)CCC(=O)N1CCCC(CO)(Cc2ccccc2)C1 (stereo not drawn)	98% (inactive)
Cc1ccc(CN2CCN(Cc3ccc(OCCO)cc3)CC2CCO)o1 (stereo not drawn)	104% (inactive)
CCCCn1c(N)c(N2CCOCC2)c(=O)n(CC(=O)NCCc2ccccc2)c1=O	105% (inactive)
NC(=O)c1ccccc1NC(=O)c1ccccc1F	99% (inactive)
CCOC(=O)c1ccc(NC(=O)c2cc(=O)[nH]c3ccccc23)cc1	94% (inactive)
Cc1[nH]nc(SCC(=O)NCC(C)C)c1[N+](=O)[O-]	96% (inactive)

— PubChem BioAssay AID758 (NMMLSC, 2007)
